E coli Lon inh = E. coli protease La inhibition | actives 0.42% (n = 360,000) | inhibition, % at 7.94 µM | AID 602123 | purified E. coli Lon protease, fluorescence polarization | P0A9M0; in the data active = inhibition above about 13%, passing the limit was not always enough;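 note: 0% = enzyme with probe and DMSO and 100% = no enzyme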
RTF Ca sens act = cardiac RTF calcium sensitization. P19429+P45379. activation, % at 7.2 µM. actives 0.24% (n = 340,000). IANBD-labeled TnC RTF fluorescence at EC20 calcium; 0% EC20 calcium, 100% full calcium. AID 493008;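 active = activation above the mean over all tested compounds plus 3 SD, cut at about 30% in these data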;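 note: rise in fluorescence read as greater calcium sensitivity of cardiac thin filaments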
Keap1 Nrf2 FP = disrupts human Keap1 binding to Nrf2 peptide; Keap1 Kelch-Nrf2 peptide fluorescence polarization, 1536-well; inhibition, % at 9.4 µM; actives 0.15% (n = 340,000); AID 504523; in the data active = inhibition above about 12%;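 note: human Keap1 Kelch domain with fluorescein labeled Nrf2 9mer peptide probe; 0% = neutral control wells and 100% = peptide positive control; higher means more block of Keap1 binding to Nrf2 peptide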
C-LANA FP = KSHV C-LANA DNA binding inhibition | MBP-C-LANA/FAM-LBS DNA binding, fluorescence polarization | inhibition, % at 9 µM | actives 0.078% (n = 340,000);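 active = highest replicate inhibition at or above 60% at 9 µM, even if other replicates fall short; inactive = all replicates below 60% inhibition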;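 note: 0% = neutral control wells and 100% = 4 µM acridine orange control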
Cardiac RTF inh = cardiac RTF calcium desensitization; AID 493244; actives 0.12% (n = 340,000); IANBD-labeled cardiac RTF, Ca2+ fluorescence; P19429+P45379; inhibition, % at 7.15 µM;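 active = inhibition above the mean inhibition of all tested compounds plus 3 SD, cut at about 17% in these data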;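 note: assay run at fixed EC70 calcium of 1.6 mM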
* marks the source's active call; other numbers are inactive results; i = inactive; / = no result given; + = active, no number. Shown are actives, neighbours in structure and some others; about 0.82% of the full set was active somewhere.

SMILES	E coli Lon inh	RTF Ca sens act	Keap1 Nrf2 FP	C-LANA FP	Cardiac RTF inh
O=C1NC(=S)S/C1=C\c1ccc(SCc2ccco2)o1	7	-30	21*	99*	50*
CCCN1C(=O)S/C(=C/c2ccc(N3CCOCC3)o2)C1=O	i	189*	-142	-15	-202
Oc1[nH]c2ccccc2c1N=Nc1ccc(F)cc1	i	34*	4	4	-75
COc1cc2c(cc1[N+](=O)[O-])-c1ccccc1C2	-6	125*	1	0	-66
Cc1cc(N2CCCC2)ccc1/C=C1\NC(=S)N(C)C1=O	-336	53*	-22	-16	-119
COc1cc(/C=C2\CCC(C)C3=C(c4cc(OC)c(OC)c(OC)c4)C(C#N)=C(N)OC32)cc(OC)c1OC (stereo unspecified)	-153	40*	-11	1	-57
N#C/C(=C/c1ccc(-c2ccc(S(N)(=O)=O)cc2)o1)c1nc2ccccc2s1	-384	347*	-8	10	-466
Cc1ccc(S(=O)(=O)Nc2nc3ccccc3nc2NCc2ccco2)cc1	38*	25	4	15	-23
CC(C)(C)c1ccc(CC(=O)N2CCC2(C)C(=O)NCCC#N)cc1 (stereo unspecified)	6	/	/	/	/
CN1CCN(C(CNC(=O)C(=O)Nc2ccc3c(c2)OCO3)c2ccc(F)cc2)CC1 (stereo unspecified)	-6	-4	1	0	-11
COc1ccccc1CN1CC(C(=O)NCCC2=CCCCC2)CCC1=O (stereo unspecified)	0	1	1	0	-4
O=C(N/N=C/c1sc2ccccc2c1O)c1ccccc1	-379	47*	-52	-16	-46
O=C(N/N=C/c1sc2ccccc2c1O)c1cccc2ccccc12	-237	8	-18	-2	-11
COc1ccc(-n2c(O)c(/C=N/NS(=O)(=O)c3ccc(C)cc3)c3ccccc3c2=O)cc1OC	-498	59*	-133	-12	-75
CCCNC(=O)C1(C)CCCN(Cc2csc3ccccc23)C1 (stereo unspecified)	9	/	/	/	/
O=S1(=O)CCOC[C@H](c2ccccc2)N1Cc1ccccc1F	-7	-1	0	1	-5
CN(C)c1ccc(N=Cc2nc(-c3ccccc3)oc2O)cc1	-16	45*	-3	6	-24
O=C1c2ccccc2C(c2nnnn2Cc2ccccc2)N1CCc1c[nH]c2ccccc12 (stereo unspecified)	-2	/	/	/	/
O=C(COC(=O)c1ccc(CN2CCCC2=O)cc1)Nc1ccc(F)cc1	-6	-2	-5	-1	11
O=C(c1coc(=O)c(Br)c1)N1CCCc2ccccc21	-2	2	-1	77*	1
Nc1[nH]c(C(=O)c2ccccc2)c(-c2ccncc2)c1C(=O)NC1CC1	1	/	/	/	/
COc1cccc(-c2ncc3ccccc3c2COC(=O)CCC(=O)O)c1	-4	2	-3	-1	-4
CCCN1C(=O)/C(=C/C=C2\N(CC)c3ccccc3C2(C)C)SC1=S	-158	52*	-46	-1	-69
O=C(NC1CC1)c1cccc2c1C(=O)c1ccc(N3CCC(Cc4ccccc4)CC3)cc1S2(=O)=O	-99	99*	3	13	-148
CSc1ccc(Cl)c(C(=O)Nc2cc(S(=O)(=O)N3CCOCC3)ccc2N2CCOCC2)c1	4	4	-4	1	1
SMILES	E coli Lon inh	RTF Ca sens act	Keap1 Nrf2 FP	C-LANA FP	Cardiac RTF inh
O=C(c1cc2ccccc2o1)N1CCN(S(=O)(=O)c2cccs2)CC1	-5	-3	-3	5	-8
N#Cc1cc2c(nc1SCc1ccccc1)CCC2	0	-6	-3	1	-7
CCCNC(=O)Cn1c(=O)/c(=C/c2ccc(-c3ccc([N+](=O)[O-])cc3)o2)s/c1=C\C(=O)C(C)(C)C	i	52*	-8	1	-75
O=C(NCc1ccc(F)cc1F)[C@@H]1CCCN1C(=O)[C@@H]1CCCN1C(=O)c1cccs1	-2	/	/	/	/
COc1ccc(CN2C(=O)c3cccnc3C2=O)cc1S(=O)(=O)N(C)c1ccc(C)cc1	2	1	-3	-2	-6
CN1CCS/C1=C/C=C1\SC(=S)N(CC(=O)O)C1=O	i	249*	-421	-101	-431
CC(C)CN(C(=O)COC(=O)c1ccccc1NCc1ccco1)c1c(N)n(Cc2ccccc2)c(=O)[nH]c1=O	-10	-18	4	0	-1
CC1=CC(C)C(C(=O)O)C(C(=O)N2CCN(C)CC2)C1 (stereo unspecified)	-1	-5	-3	-1	-6
Cc1cc(-n2c(C)cc(C(=O)COc3ccc(F)c(F)c3)c2C)no1	-7	1	5	0	-4

High-throughput results as filed in PubChem BioAssay.
